# According to PubChem BioAssay AID750 (Sanford-Burnham Center for Chemical Genomics, 2007):
# Screen size: about 86,000 compounds; about 140 (0.16%) were called active. The sample holds actives, similar compounds and a random draw of the others, so the mix is not that of the screen. Unmarked numbers belong to inactive results.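 The calls were made as follows: active = activation factor of at least 2 for MT1-MMP transcription at 10 µM; inactive = the rest.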
# Test: MT1-MMP promoter reporter activation – cell-based, luciferase luminescence, primary screen (AID 750)
# Conditions: HT1080 MT1-MMP promoter luciferase reporter, overnight, at 10 µM, active compounds read high
row,Compound,activation factor
1,CCCNC(=O)c1ccc(Cl)c(Cl)c1,1
2,COc1ccccc1NC(=O)C1CCCN(c2cc(C)nc3ncnn23)C1 (stereo not given),1.1
3,O=C(Nc1nccs1)c1cc(S(=O)(=O)N2CCOCC2)c(Cl)cc1Cl,1
4,CSc1nc(C)cc(SC(C(C)=O)C(=O)Nc2ccccc2)n1 (stereo not given),1.1
5,OC(CN1C2=NCCCN2c2ccccc21)c1ccc(Br)cc1 (stereo not given),1.2
6,CC(C)CCNC(=O)CC1C(=O)N(Cc2ccccc2)C(C)c2nc3ccccc3n21 (stereo not given),1
7,Cn1nc(C(F)(F)F)c2cc(NC(=O)OCC(C)(C)C)sc21,1
8,Cc1ccc(C2(C(F)(F)F)N=C3Sc4cc(C)cc(C)c4N3C(=O)N2)cc1 (stereo not given),1.1
9,Cc1cc(NC(=O)CSc2nnc(-c3ccc(Cl)s3)o2)no1,1.1
10,CNC(=S)N1N=C(c2ccccc2)CC1c1ccc(Br)cc1 (stereo not given),1.3
11,CCCCNC(=O)C1CCCN(S(=O)(=O)c2ccc(S(=O)(=O)NCC(C)C)cc2)C1 (stereo not given),1.2
12,Cc1nn(C)cc1CNC(=O)Nc1ccc(Cl)cc1,1.7
13,O=C(/C=C/c1ccc(Cl)cc1Cl)c1cccnc1,1
14,COc1ccc(NC(=O)CCN2CCCC2)c(OC)c1,1.2
15,COc1ccc(C(CC(=O)O)NC(=O)Cc2ccccc2)cc1 (stereo not given),1.2
16,CC1(C(=O)NCCc2c[nH]c3ccccc23)C=CC2(CCCCC2)N1C(=O)c1ccccc1 (stereo not given),1
17,O=C(COc1ccc(Cl)cc1)NCCSc1ccccc1,1.2
18,Cn1c(SCC(=O)NC2CCCCC2)nnc1-c1cc2ccccc2o1,1.4
19,COc1ccccc1NC(=O)CSc1nnc(C)n1CC1CCCO1 (stereo not given),1.1
20,COc1ccc(OC)c(-n2nnnc2SCC(=O)Nc2cc(C)ccc2OC)c1,1
21,Cc1ccc(C2=CSC3=NS(=O)(=O)CCN23)cc1C,1.1
22,CC(C)(C)N1CC(c2nc3ccccc3n2Cc2ccc(F)cc2)CC1=O (stereo not given),1.2

row,Compound,activation factor
1,CCOC(=O)c1ccc2c(c1)nc(C)n2CC,1.6
2,CC1=CC(C)(C)NC(=S)N1c1ccccc1,1.1
3,CCOC(=O)Nc1sc(C(=O)N(C)C)c(C)c1C(=O)OCC,1
4,CCOc1ccc(S(=O)(=O)NCCSc2ccccc2)cc1,1.1
5,CC(C)C(OC(=O)c1cccs1)C(=O)NC1CCCCC1 (stereo not given),1.3
6,CCCNC(=O)NCc1ccc(N2CCCC2=O)cc1,1.1
7,O=C(NCCN1CCN(Cc2ccccc2)CC1)c1cc2c(=O)[nH]c3ccccc3c2s1,1
8,CC(C)CCSc1ncnc2c1oc1nc3c(cc12)COC(C)(C)C3,1.1
9,CCN(CC(=O)NC1CCS(=O)(=O)C1)c1nc(-c2cccnc2)nc2ccccc12 (stereo not given),1.1
10,Cc1ccc(SCC(=O)c2cc(C)c(OC(=S)N(C)C)c(C)c2)cc1,1.9
11,O=C(N/N=C\c1cccc(Br)c1)c1ccccc1-n1cccc1,1.4
12,CS(=O)(=O)N1CCN(c2cccc(Cl)n2)CC1,1.2
13,O=C(CN(c1ccccc1)S(=O)(=O)c1ccc(Cl)cc1)Nc1ccccc1C(=O)N1CCCC1,0.9
14,CC(C)CC[n+]1ccn(C2=C([O-])c3ccccc3C(=O)/C2=N\S(=O)(=O)c2ccccc2)c1,0.8
15,CCCCc1nc(NCCN)c(C#N)c2c1CSC(C)(C)C2,1.4
16,CC(N=Cc1nc(-c2ccccc2)oc1O)c1ccccc1 (stereo not given),1.2
17,O=C1CCCc2nn(-c3ccccc3)nc21,1.5
18,CCOc1ccc(NC(=O)CCS(=O)(=O)c2ccc3c(c2)CCCN3C(=O)CC)cc1,1.1
19,CSc1nc2nc3c(c(=O)n2[nH]1)CCC3,1.2
20,CCn1c(CC(=O)Nc2ccc(C)cc2)nnc1SCC(=O)Nc1nc(C)cs1,1.1
21,CC1CCC2(CC1)NC(=O)N(CC(=O)c1cccn1C)C2=O (stereo not given),1.2
22,O=C(NCc1ccc2c(c1)OCO2)C12CC3CC(CC(C3)C1)C2,1

row,Compound,activation factor
1,COc1ccc(C(c2nnnn2C2CCCCC2)N2CCN(c3ccccc3F)CC2)cc1 (stereo not given),1.1
2,CCC(C)(C(=O)NC1CCCCC1)N(C)C(=O)c1ccc2c(c1)OCO2 (stereo not given),1
3,O=C(CN1C(=O)C2C3C=CC(C3)C2C1=O)Nc1nc(-c2ccccn2)cs1 (stereo not given),1.2
4,COc1cc(OC)cc(-c2cc3nc(C4CCN(C(=O)OC(C)(C)C)CC4)cc(=O)n3[nH]2)c1,1.1
5,Cc1ccc(CNC(=O)COc2ccc(S(=O)(=O)NC(C)C)cc2)cc1,1.1
6,Cc1ccc(S(=O)(=O)Nc2nc(C)cc(-n3nc(C)cc3C)n2)cc1,1
7,CC(Nc1nc(N2CCCC2)nc2ccccc12)c1ccccc1 (stereo not given),1.1
8,Cn1c(=N)n(CC(O)c2ccccc2)c2ccccc21 (stereo not given),1.5
9,CC1=C(C(=O)OC(C)(C)C)C(c2ccc(Br)cc2)NC(=O)N1CCCC(=O)O (stereo not given),1.1
10,Cc1cc2nc(SCCN3CCOCC3)[nH]c2cc1C,2 (active)
11,CCn1nc(C)c(NC(=O)/C=C/c2ccc(OC)c(COc3ccc(Br)cc3)c2)c1C,0.9
12,CCC(C)NC(=O)C1CCCN(C(=O)NC2CCCCC2)C1 (stereo not given),1.2
13,c1ccc(C(c2ccccc2)N2CCN(Cc3nnnn3C3CCCCC3)CC2)cc1,2 (active)
14,Cc1cccc(C(=O)N2CCCN(C(=O)c3cccc(C)c3)CC2)c1,1
15,Cc1cnc(NC(=O)CSc2nnc(C)s2)s1,1
16,CCCCN(CC)CCNC(=O)c1[nH]c(C)c(C(C)=O)c1C,0.9
17,O=C(c1cc2c(s1)CCC2)N1CCN(c2ccccc2)CC1,1.1
18,COc1ccccc1NC(=O)CC(NCCN(C)C)C(=O)O (stereo not given),1
19,O=C(NCc1ccccc1Cl)c1csc2c1CCCCC2,1.1
20,COC(=O)c1ccc(NC(=O)Nc2ccc(C)cc2)cc1,1.6
21,CCc1ccc(CNC(=O)C2CCCN(c3nc4ccccc4o3)C2)cc1 (stereo not given),1.1
